Assay [1] is described as follows: qHTS for Inhibitors of the Functional Ribonucleoprotein Complex (vRNP) of Lassa (LASV) Arenavirus: Viability assay - alamar blue signal for LASV Primary Screen (AID 1347083; calls by dose curve; tested in HEK293 reporter line; also: potency is read from the fitted curve at half-maximal effect; nearly all actives have a fitted effect of over 80% in size). On the technique in general: qHTS replaces the single test concentration by a dilution series.
The target of assay [2] is Nucleoprotein (Lymphocytic choriomeningitis virus (strain Armstrong)) (UniProt P09992). Kind of assay: qHTS for Inhibitors of the Functional Ribonucleoprotein Complex (vRNP) of Lymphocytic Choriomeningitis Arenaviruses (LCMV): LCMV Primary Screen - GLuc reporter signal (AID 1347086). Also: nearly all actives have a fitted effect of over 70% in size. Also: potency is read from the fitted curve at half-maximal effect.
Nucleoprotein (Lymphocytic choriomeningitis virus (strain Armstrong)), sequence (P09992 whole entry, looked up): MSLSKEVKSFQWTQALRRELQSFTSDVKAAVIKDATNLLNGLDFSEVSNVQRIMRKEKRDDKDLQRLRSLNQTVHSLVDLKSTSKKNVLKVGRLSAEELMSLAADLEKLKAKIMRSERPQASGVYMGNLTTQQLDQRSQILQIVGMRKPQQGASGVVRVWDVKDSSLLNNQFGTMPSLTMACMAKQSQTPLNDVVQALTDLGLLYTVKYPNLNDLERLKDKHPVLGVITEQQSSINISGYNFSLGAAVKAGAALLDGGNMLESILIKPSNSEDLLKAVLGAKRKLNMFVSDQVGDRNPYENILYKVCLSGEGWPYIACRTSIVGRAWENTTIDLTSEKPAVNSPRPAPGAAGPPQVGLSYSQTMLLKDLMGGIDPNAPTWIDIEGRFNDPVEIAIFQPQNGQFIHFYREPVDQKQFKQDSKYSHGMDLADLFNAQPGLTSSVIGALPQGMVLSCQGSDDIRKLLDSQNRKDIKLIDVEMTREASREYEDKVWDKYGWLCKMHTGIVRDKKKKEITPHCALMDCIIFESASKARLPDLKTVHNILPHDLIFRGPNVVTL
A short description of assay [3]: qHTS of pediatric cancer cell lines to identify multiple opportunities for drug repurposing: Primary screen for DAOY cells (AID 1347090; active = well fitted cell-killing curve with a large enough effect; also: nearly all actives have a fitted effect of over 55% in size; also: potency is read from the fitted curve at half-maximal effect). The method in brief: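 Viability measured as metabolically active cells via CellTiter-Glo luminescence following 48 hours of compound exposure, 11-point dilutions in confirmatory testing. 500-1,000 cells/well plated 5 hours before dosing; controls were DMSO and 2.3 µM bortezomib.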

Assay [4] in a line: qHTS for Inhibitors of the Functional Ribonucleoprotein Complex (vRNP) of Lymphocytic Choriomeningitis Arenaviruses (LCMV): Viability assay - alamar blue signal for LCMV Primary Screen (AID 1347085; calls by dose curve; tested in HEK293 reporter line; also: series mostly up to about 57 µM; nearly all actives have a fitted effect of over 80% in size).
A short description of assay [5]: qHTS of pediatric cancer cell lines to identify multiple opportunities for drug repurposing: Primary screen for TC32 cells (AID 1347089; active = well fitted cell-killing curve with a large enough effect; also: nearly all actives have a fitted effect of over 60% in size; also: potency is read from the fitted curve at half-maximal effect). In short, it runs like this:
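A viability screen of TC32 cells was run over 48 h, with primary MIPE doses spanning 0.78 nM–46 µM and NPC doses 0.59 nM–46 µM. ATP luminescence (CellTiter-Glo) served as the read-out.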

Records with an inconclusive call do not appear. Calls of active or inactive are those of the source. Unless noted, calls follow the shape of the full dose curve.

Consider `CO/C=C(/C(=O)OC)c1ccccc1Oc1cc(Oc2ccccc2C#N)ncn1`, for which the Potency in assay [1] is 22.4 µM (active); in assay [2] it was 10 µM (active); in assay [3] it was 9.69 µM (active).

With `c1ccc2c(-c3cnn4cc(-c5ccc(N6CCNCC6)cc5)cnc34)ccnc2c1`, the Potency entry in assay [2] was “inactive”.

As for `CN[C@@H](C)C(=O)N[C@H]1CCCC[C@H]2CC[C@@H](C(=O)N[C@@H](c3ccccc3)c3cn(CCCCc4ccc(CCCCn5cc([C@@H](NC(=O)[C@@H]6CC[C@@H]7CCCC[C@H](NC(=O)[C@H](C)NC)C(=O)N76)c6ccccc6)nn5)cc4)nn3)N2C1=O`, the Potency in assay [1] was 19.3 µM (active). Further, in assay [2], the Potency result was “inactive”.

With `Cc1cc2c(F)c(Oc3ncnn4cc(OC[C@@H](C)O)c(C)c34)ccc2[nH]1`, the Potency in assay [1] was 24.3 µM (active); in assay [2], 13.7 µM (active).

Regarding `C[C@@H](Oc1cc(-n2cnc3ccc(CN4CCN(C)CC4)cc32)sc1C(N)=O)c1ccccc1C(F)(F)F`, the Potency result in assay [4] and in assay [2] was “inactive” each time.

Take `Nc1ccc([N+](=O)[O-])cc1`: the Potency entry in assay [5] and in assay [3] was “inactive” in each case.

Regarding `COc1cc2c(Oc3ccc4[nH]c(C)cc4c3F)ncnc2cc1OCCCN1CCCC1`, the Potency result in assay [4] and in assay [2] was “inactive” throughout.

For the compound `COc1ccc(C(c2ccc(OC)cc2)C(Cl)(Cl)Cl)cc1`, the Potency result in assay [4], in assay [2] and in assay [5] was “inactive” throughout.

As for `NC(=O)c1ccc(-c2nc(-c3ccc4c(c3)OCCO4)c(-c3ccccn3)[nH]2)cc1`, the Potency in assay [1] was 21.7 µM (active). In assay [2], the Potency result is “inactive”.

As to `CN(C)C(=O)c1ccc(S(=O)(=O)c2ccc(NC(=O)[C@@](C)(O)C(F)(F)F)c(Cl)c2)cc1`, the Potency entry in assay [4] is “inactive”.

For `S=C(SSC(=S)N1CCCCC1)N1CCCCC1`, the Potency was 0.938 µM (active) in assay [5] and 0.0266 µM (active) in assay [3].

For `Nc1ccc(N=Nc2ccccc2)cc1`, the Potency result in assay [2] is “inactive”.

For `Clc1ccc(C(c2ccc(Cl)cc2)n2cc[n+](CC(OCc3ccc(Cl)cc3Cl)c3ccc(Cl)cc3Cl)c2)cc1` (stereo not drawn), in assay [2], the Potency was 15.3 µM (active).

Take `COc1cc2ncnc(Nc3ccc(F)c(Cl)c3)c2cc1NC(=O)C=CCN1CCCCC1`: the Potency entry in assay [4] and in assay [2] was “inactive” throughout.

Consider `Cc1c(C(=O)Nc2cccc(C(F)(F)F)c2)cc(-c2ccccc2)n1CCCN1CCOCC1`, for which the Potency entry in assay [5] is “inactive”.

Take `CCCCCCCCCCCCCCCC[N+](C)(C)C`: the Potency in assay [3] is 13.3 µM (active).

(Values after PubChem BioAssay (NCATS).)
